18 compounds from paper PMC5540273 (PLoS ONE, 2017) can be followed below.

Among the test systems are PAK2; PAK3; PAK4; PAK6; PAK7; PDGFRA; PDGFRB.
Common to all, as to details: concentration: 1 μM, replicates: in singlicate; n = 1
A further test relates to T1, PCTK1.
T1 construct: gene CDK16

The test system of another test is T2, PCTK2.
T2 construct: gene CDK17

A further test concerns T3, PCTK3.
T3 construct: gene CDK18
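Further: KINOMEscan kinase panel screen.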

Take `Cl.c1ccc(Cn2cnc3cc(Nc4ncnc5ccccc45)ccc32)cc1` [GW272142]: the “%Inh” value in the test with PAK2 is 0%; with PAK3, 0%; in the test on PAK4 it was 0%; in the test with PAK6, 58%; with PAK7, 9%; in the test with PCTK1, 0%. Moreover, the “%Inh” value with PCTK2 is listed as 0%; in the test on PCTK3, 29%; in the test with PDGFRA it was 0%; in the test with PDGFRB, 6%.
`Cc1ccc(Oc2ccc(Nc3ncnc4cc[nH]c34)cc2C)cn1`: the “%Inh” value with PAK2 was 37%; in the test with PAK3, 4%; in the test with PAK4, 25%; with PAK6, 27%; with PAK7 it was 0%; with PCTK1, 0%. For the same compound, the “%Inh” value in the test on PCTK2 is listed as 8%; in the test with PCTK3 it was 2%; with PDGFRA it was 49%; with PDGFRB, 21%.
As to `Cc1nnc(-c2ccc(C)c(-c3ccc(C(=O)O)cc3)c2)o1` [GW608005], the “%Inh” value with PAK2 is given as 9%; in the test on PAK3, 0%; with PAK4 it was 0%; in the test with PAK6, 0%; in the test on PAK7, 0%; in the test on PCTK1, 0%. In addition, the “%Inh” value in the test on PCTK2 stood at 0%; with PCTK3, 2%; in the test with PDGFRA it was 0%; with PDGFRB it was 4%.
As to `Cc1nn2c(=O)cc(N3CCOCC3)nc2n1Cc1cccc(Cl)c1Cl` [GSK2342769], the “%Inh” value was determined as 2% in the test on PAK2; 0% with PAK3; 0% with PAK4; 0% in the test on PAK6; 0% in the test with PAK7; 4% in the test on PCTK1. The “%Inh” value in the test with PCTK2 turned out to be 0%; in the test with PCTK3, 15%; in the test on PDGFRA it was 0%; in the test with PDGFRB, 16%.
Take `COc1ccc(-c2cc3c(C)nc(N)nc3n([C@H]3CC[C@H](OCCO)CC3)c2=O)cn1`: the “%Inh” value in the test on PAK2 was 1%; in the test on PAK3, 0%; in the test with PAK4, 0%; in the test with PAK6, 0%; in the test on PAK7, 0%; in the test on PCTK1, 0%. The “%Inh” value in the test with PCTK2 came out at 3%; in the test with PCTK3, 0%; in the test with PDGFRA, 0%; with PDGFRB, 1%.
Consider `COc1cc(Nc2ccnc3ccc(C(F)(F)F)cc23)cc(OC)c1OC` [GW577382], for which the “%Inh” value with PAK2 came out at 0%; with PAK3, 31%; in the test on PAK4, 4%; in the test with PAK6 it was 0%; with PAK7, 7%; in the test with PCTK1, 0%. Moreover, the “%Inh” value amounted to 0% in the test with PCTK2, 7% in the test with PCTK3, 0% in the test on PDGFRA and 36% in the test on PDGFRB.
In the case of `COc1ccc(CNC(=O)NC2CCN(c3ccnc(Nc4ccc(F)cc4)n3)C2)cc1` (stereo not drawn) [GSK1379706], the “%Inh” value in the test with PAK2 is 0%; in the test with PAK3, 0%; in the test with PAK4, 0%; in the test with PAK6 it was 0%; with PAK7, 3%; in the test on PCTK1 it was 0%. For the same compound, the “%Inh” value was 18% in the test with PCTK2, 39% with PCTK3, 14% in the test on PDGFRA and 43% with PDGFRB.
For the compound `COc1cc2ncn(-c3cc(OCc4ccncc4Br)c(C(N)=O)s3)c2cc1OC` [GW854278], the “%Inh” value in the test on PAK2 is on record as 14%; with PAK3, 0%; in the test on PAK4, 8%; in the test with PAK6 it was 12%; in the test on PAK7, 16%; in the test with PCTK1, 0%. The “%Inh” value in the test with PCTK2 is 14%; in the test on PCTK3 it was 5%; in the test on PDGFRA, 39%; in the test on PDGFRB it was 58%.
In the case of `Cc1nc(N(C)[C@H]2CN(C(=O)CC#N)CC[C@H]2C)c2cc[nH]c2n1`, the “%Inh” value is listed as 0% with PAK2; 0% with PAK3; 0% with PAK4; 2% with PAK6; 15% with PAK7; 0% with PCTK1. Further, the “%Inh” value in the test on PCTK2, in the test on PCTK3, in the test with PDGFRA and with PDGFRB was 0% in each case.
With `COc1cc(Nc2nccc(N3CCC(NC(=O)C(C)c4ccc(Cl)cc4)C3)n2)cc(OC)c1OC` (stereo not drawn) [GSK1379757], the “%Inh” value in the test with PAK2 was 11%; in the test on PAK3 it was 22%; with PAK4, 0%; in the test with PAK6, 0%; with PAK7, 0%; with PCTK1, 0%. Further, the “%Inh” value with PCTK2 was determined as 0%; with PCTK3 it was 0%; in the test with PDGFRA it was 0%; in the test with PDGFRB, 14%.
As to `COC(=O)c1c(-c2ccccc2)c2cc(C)ccc2c(=O)n1Cc1ccccc1`, the “%Inh” value turned out to be 20% in the test on PAK2; 1% with PAK3; 0% with PAK4; 10% with PAK6; 0% with PAK7; 0% with PCTK1. In addition, the “%Inh” value came to 0% in the test on PCTK2, 0% in the test with PCTK3, 42% in the test with PDGFRA and 90% in the test with PDGFRB.
With `COc1ccc(-n2cnc3c(N)ncnc32)cc1` [SKF-97236], the “%Inh” value amounted to 0% in the test on PAK2; 28% with PAK3; 0% in the test on PAK4; 16% in the test on PAK6; 0% with PAK7; 0% in the test with PCTK1. Besides, the “%Inh” value in the test on PCTK2 was determined as 0%; in the test with PCTK3, 0%; in the test with PDGFRA, 63%; in the test with PDGFRB, 95.1%.
`Cc1ccc(-c2ccc3c(ccc4sc5c(c43)NC[C@@H](C)N=C5N(C)C)n2)cn1`: the “%Inh” value in the test on PAK2 came out at 0%; with PAK3, 0%; in the test with PAK4 it was 0%; in the test with PAK6, 0%; in the test with PAK7, 10%; in the test with PCTK1 it was 0%. The “%Inh” value is 0% with PCTK2, 9% in the test on PCTK3, 0% in the test on PDGFRA and 0% with PDGFRB.
On to `COc1cc2nccc(Nc3cccc(Oc4ccccc4)c3)c2cc1OC.Cl` [GW284543], for which the “%Inh” value in the test on PAK2 was found to be 0%; in the test on PAK3 it was 0%; in the test with PAK4, 0%; in the test with PAK6, 0%; in the test on PAK7, 4%; in the test with PCTK1, 4%. For the same compound, the “%Inh” value in the test with PCTK2 was found to be 0%; with PCTK3 it was 2%; in the test on PDGFRA it was 22%; with PDGFRB it was 26%.
As to `Cc1cccc(-c2cc(-c3c[nH]nc3-c3ccccn3)ccn2)c1` [GW679395], the “%Inh” value with PAK2 is reported as 22%; with PAK3, 1%; in the test with PAK4, 0%; in the test on PAK6, 0%; in the test on PAK7 it was 0%; in the test on PCTK1, 5%. In addition, the “%Inh” value with PCTK2 is reported as 0%; with PCTK3 it was 1%; in the test on PDGFRA, 0%; in the test on PDGFRB, 61%.
As for `Nc1ncnc2c1ncn2-c1cccc(F)c1` [SKF-97560], the “%Inh” value with PAK2 stood at 0%; in the test with PAK3, 0%; in the test on PAK4 it was 5%; in the test on PAK6 it was 12%; with PAK7, 3%; with PCTK1, 27%. Also, the “%Inh” value is recorded as 1% with PCTK2, 10% in the test on PCTK3, 43% with PDGFRA and 58% in the test on PDGFRB.
As for `COc1cccc(C2=C(N(C)c3ccccc3)C(=O)NC2=O)c1` [SB-334865], the “%Inh” value worked out at 0% in the test with PAK2; 1% with PAK3; 0% with PAK4; 0% in the test with PAK6; 0% in the test with PAK7; 0% in the test on PCTK1. Also, the “%Inh” value in the test with PCTK2 is reported as 0%; in the test with PCTK3 it was 0%; with PDGFRA it was 0%; with PDGFRB, 7%.
Turning to `CCS(=O)c1ccc(-c2coc3ccc(-c4nnc(C)o4)cc23)cc1` (stereo not drawn), the “%Inh” value in the test with PAK2 was 0%; with PAK3, 33%; in the test on PAK4, 0%; in the test on PAK6, 20%; in the test with PAK7 it was 0%; in the test on PCTK1, 0%. The “%Inh” value is reported as 0% in the test on PCTK2, 2% with PCTK3, 0% in the test with PDGFRA and 0% in the test on PDGFRB.
